Growth data for eight compounds are collected here from PubChem BioAssay (NCI).

The panel holds about 83,000 compounds, 20% with a hit somewhere; the sample as a whole holds those more often.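 Single-dose data. Exposure time 48 hours. Values below 10 considered active.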 Values without a mark were called inactive. Active and inactive are the calls of the source.

Test systems include NCI-H23 lung; NCI-H226 lung; NCI-H322M lung; HOP-62 NSCLC; NCI-H460 lung; HOP-92 NSCLC; NCI-H522 lung; A549/ATCC NSCLC; 786-0 renal; COLO 205 colon; DU-145 prostate; K-562 leukemia; MALME-3M melanoma; MDA-MB-231 breast; RXF 393 renal; SF-268 CNS; SF-295 CNS; SF-539 CNS; UACC-257 melanoma; M14 melanoma.
Holding throughout (assay): NCI-60 one-dose screen, 48 h (100 = growth as untreated, 0 = no growth, -100 = all killed)
Holding throughout (conditions): 10 µM unless noted

As to `CCCNc1nc(N(C)O)nc(N(C)O)n1`, the growth in the assay with NCI-H23 lung was 41.3%; in the assay on NCI-H226 lung, 62.9%; in the assay with NCI-H322M lung, 41.5%; in the assay on HOP-62 NSCLC, 16.6%; in the assay with NCI-H460 lung, 11.5%; in the assay with HOP-92 NSCLC, 45.2%. The growth with NCI-H522 lung is 37%; in the assay with A549/ATCC NSCLC, 41.3%; with 786-0 renal, 7.79% (active); in the assay on COLO 205 colon, 9.94% (active); with DU-145 prostate, 24.9%; with K-562 leukemia it was 50.7%. In addition, the growth in the assay with MALME-3M melanoma was 83.2%; in the assay on MDA-MB-231 breast, 39.5%; in the assay with RXF 393 renal it was 39%; in the assay on SF-268 CNS it was 35.2%; in the assay on SF-295 CNS, 21.5%; in the assay with SF-539 CNS, 27.1%. Besides, the growth was 56.2% in the assay on UACC-257 melanoma and 20.7% with M14 melanoma.

Take `Cc1ccc(S(=O)(=O)Nc2ccc(-c3cc(-c4cccc(F)c4)c(C#N)c(=O)[nH]3)cc2)cc1`: the growth in the assay with NCI-H23 lung was 87.7%; in the assay on NCI-H226 lung, 79.6%; with NCI-H322M lung it was 90%; in the assay on HOP-62 NSCLC, 92.3%; in the assay on NCI-H460 lung, 98.2%; with HOP-92 NSCLC, 72.9%. For the same compound, the growth is 87.2% with NCI-H522 lung; 68.2% with A549/ATCC NSCLC; 102% in the assay with 786-0 renal; 115% in the assay with COLO 205 colon; 84% in the assay on DU-145 prostate; 54.9% with K-562 leukemia. The growth in the assay with MALME-3M melanoma is 92.6%; with MDA-MB-231 breast, 87.4%; with RXF 393 renal it was 83.1%; in the assay with SF-268 CNS, 74.2%; with SF-295 CNS it was 87.9%; with SF-539 CNS it was 90.1%. For the same compound, the results for the growth in the assay with UACC-257 melanoma and in the assay on M14 melanoma were 103% and 81.3%, respectively.

As to `COc1ccc(OCC(CO)N2CCN(c3ccccc3)CC2)cc1` (stereo not given), the growth is 103% in the assay on NCI-H23 lung; 106% in the assay on NCI-H226 lung; 115% in the assay with NCI-H322M lung; 118% in the assay with HOP-62 NSCLC; 116% in the assay on NCI-H460 lung; 81.2% with HOP-92 NSCLC. Moreover, the growth in the assay with NCI-H522 lung is 99.4%; in the assay on A549/ATCC NSCLC, 100%; with 786-0 renal, 101%; with COLO 205 colon it was 96.3%; in the assay on DU-145 prostate it was 111%; with K-562 leukemia, 126%. The growth in the assay on MALME-3M melanoma was 82.7%; with MDA-MB-231 breast it was 97%; with RXF 393 renal, 119%; in the assay on SF-268 CNS, 95.8%; in the assay with SF-295 CNS it was 101%; in the assay with SF-539 CNS, 98.5%. The growth with UACC-257 melanoma was 96.1%; with M14 melanoma, 99.8%.

With `Fc1ccc2c(c1)c(-c1nc(-c3c[nH]c4ncccc34)cs1)cn2CCCN1CCCCC1`, the growth with NCI-H23 lung was 84.9%; in the assay with NCI-H226 lung it was 80%; in the assay on NCI-H322M lung, 80.6%; in the assay on HOP-62 NSCLC it was 65.3%; in the assay on NCI-H460 lung, 13%; in the assay on HOP-92 NSCLC it was 45.4%. Besides, the growth in the assay on NCI-H522 lung is 94.3%; in the assay with A549/ATCC NSCLC, 65.7%; in the assay with 786-0 renal it was 61.9%; in the assay with COLO 205 colon, -73.1% (active); in the assay on DU-145 prostate, 66.7%; in the assay with K-562 leukemia, -58.8% (active). In addition, the growth with MALME-3M melanoma is 49.8%; with MDA-MB-231 breast, 55.3%; with RXF 393 renal it was 69.4%; with SF-268 CNS, 66.6%; in the assay on SF-295 CNS it was 93.2%; in the assay on SF-539 CNS it was 61.4%. Further, the growth in the assay on UACC-257 melanoma was 100%; with M14 melanoma, -81% (active).

As to `C[C@H]1[C@H]2C3=CC[C@@H]4[C@@]5(C)C/C(=C/c6ccco6)C(=O)C(C)(C)[C@@H]5CC[C@@]4(C)[C@]3(C)CC[C@@]2(C(=O)N2CCOCC2)CC[C@@H]1C`, the growth in the assay on NCI-H23 lung is 44.2%; in the assay with NCI-H226 lung, 83.8%; in the assay with NCI-H322M lung, 95.3%; in the assay with HOP-62 NSCLC it was 105%; in the assay with NCI-H460 lung, 94.9%; in the assay with HOP-92 NSCLC it was 78.4%. Also, the growth was 38% in the assay on NCI-H522 lung; 70.4% with A549/ATCC NSCLC; 95.5% with 786-0 renal; 94.1% in the assay with COLO 205 colon; 88.1% in the assay with DU-145 prostate; 27.4% in the assay on K-562 leukemia. Also, the growth in the assay with MALME-3M melanoma is 83.3%; in the assay with MDA-MB-231 breast, 90.5%; in the assay on RXF 393 renal, 62%; in the assay with SF-268 CNS, 85.8%; in the assay with SF-295 CNS, 81.4%; with SF-539 CNS, 82.7%. The figures for the growth in the assay with UACC-257 melanoma and in the assay on M14 melanoma were 88.4% and 76.9%, respectively.

Take `COc1ccc(-c2c(-c3nc4ccc(N5CCOCC5)cc4[nH]3)[nH]c(C)c2C(C)=O)cc1`: the growth was 52.6% in the assay on NCI-H23 lung; 49.7% in the assay with NCI-H226 lung; 43.6% in the assay with NCI-H322M lung; 30.6% in the assay on HOP-62 NSCLC; 57.8% in the assay on NCI-H460 lung; 49.5% in the assay with HOP-92 NSCLC. Besides, the growth in the assay on NCI-H522 lung is 37.8%; in the assay with A549/ATCC NSCLC, 48.4%; in the assay on 786-0 renal, 45.3%; with COLO 205 colon, 15.9%; in the assay with DU-145 prostate, 74.6%; in the assay with K-562 leukemia it was 35.1%. Also, the growth in the assay with MALME-3M melanoma was 36.4%; with MDA-MB-231 breast, 37.5%; with RXF 393 renal, 44.8%; with SF-268 CNS it was 70.3%; in the assay with SF-295 CNS it was 35.7%; in the assay on SF-539 CNS, 36.9%. Moreover, the growth with UACC-257 melanoma is 44.7%; in the assay with M14 melanoma it was 35.6%.

Regarding `O=C1Nc2ccccc2/C1=C/c1cn(CCCn2c3ccccc3c(=O)c3ccccc32)c2ccccc12`, the growth in the assay on NCI-H23 lung was 79.2%; in the assay on NCI-H226 lung, 81.3%; in the assay with NCI-H322M lung, 86.8%; in the assay on HOP-62 NSCLC, 80.3%; with NCI-H460 lung, 96.3%; with HOP-92 NSCLC, 83.4%. The growth is 77.5% in the assay with NCI-H522 lung; 96.5% in the assay with A549/ATCC NSCLC; 82.9% in the assay on 786-0 renal; 88.6% with COLO 205 colon; 102% with DU-145 prostate; 91.7% in the assay on K-562 leukemia. In addition, the growth in the assay with MALME-3M melanoma was 98.7%; in the assay with MDA-MB-231 breast it was 67.9%; in the assay with RXF 393 renal, 104%; in the assay on SF-268 CNS, 79.2%; in the assay with SF-295 CNS it was 91.5%; with SF-539 CNS it was 86.8%. In addition, the figures for the growth in the assay with UACC-257 melanoma and with M14 melanoma were 109% and 91.1%, respectively.

`O=c1[nH]c2c3ccncc3cc(-c3cccc(Cl)c3)c2c2cnccc12`: the growth in the assay with NCI-H23 lung was 50.8%; with NCI-H226 lung it was 29.6%; with NCI-H322M lung it was 56.2%; with HOP-62 NSCLC it was 0.205% (active); with NCI-H460 lung, 5.33% (active); in the assay on HOP-92 NSCLC, 5.61% (active). In addition, the growth was 53.7% in the assay with NCI-H522 lung; 27.4% in the assay with A549/ATCC NSCLC; 17.4% with 786-0 renal; 25.4% in the assay with COLO 205 colon; 39.5% in the assay on DU-145 prostate; 75% in the assay on K-562 leukemia. In addition, the growth with MALME-3M melanoma was 69.1%; in the assay with MDA-MB-231 breast, 35.1%; with RXF 393 renal it was -16.5% (active); in the assay with SF-268 CNS, 53.9%; in the assay on SF-295 CNS it was 31.4%; in the assay on SF-539 CNS it was 2.59% (active). The results for the growth with UACC-257 melanoma and with M14 melanoma were 49.5% and 55.2%, respectively.
